The entries come from a sample that favours hits as a whole.
TTR transcr act: TTR transcription activation, primary screen; SH-SY5Y TTR promoter Gaussia luciferase, luminescence; 100% = recombinant luciferase protein wells; activation, % at 16.7 µM; actives 1.3% (n = 92,000);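 active = activation above the mean of all tested compounds plus 3 SD, cut at about 9.5% in these data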;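 also: cells exposed to compounds for one day before reading; 0% = median of all test compound wells on the plate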
HuH7 TTR inh: HuH7 TTR transcription inhibition, counter-screen | HuH7 TTR promoter-Gaussia luciferase reporter, luminescence | actives 4% (n = 1,100) | inhibition, % at 16.7 µM | shares compounds with TTR transcr act;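 active = average inhibition above the solvent-only control wells' mean plus 3 SD, cut at about 15% in these data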;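 also: 0% = cells with DMSO only and 100% = cells with inhibitor control FD; inhibitors lower well luminescence so higher value means more inhibition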
TTR act confirm: confirmation of human transthyretin transcription activators | shares compounds with TTR transcr act | SHSY5Y TTR promoter Gaussia luciferase, luminescence; 100% = purified Lucia enzyme wells, no cells | activation, % at 16.7 µM | 1,100 tested, under 10 active;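 active = mean activation above a set limit taken from the earlier primary screen, cut at about 11% in these data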;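 also: 0% = DMSO-treated cells and 100% = recombinant Lucia luciferase without cells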
Numbers without * were called inactive.

SMILES	TTR transcr act	others
Cc1ccc2c(Cl)cc(Cl)c(OCC(=O)NC(=O)NCc3ccco3)c2n1	-2
CC(=O)Nc1ccc(C(=O)N2CCCC(c3cc(C(=O)Nc4ccccc4)no3)C2)cc1 (configuration not stated)	1
C[C@H]1CN([C@@H](C)CO)S(=O)(=O)c2ccc(-c3cncnc3)cc2O[C@H]1CN(C)C(=O)NC1CCCC1	0
CC(C)(C)C1=Nn2c(nnc2C2CCCCC2)SC1	2
CCOC(=O)C1CCN(C(=O)CN(c2ccc3c(c2)OCO3)S(C)(=O)=O)CC1	18*	HuH7 TTR inh=-10;TTR act confirm=2
COc1ccc(C(c2nnnn2Cc2cccs2)N2CCC(C(N)=O)CC2)c(OC)c1 (configuration not stated)	1
COc1ccc(C2C(C#N)=C(N)OC3=C2C(=O)CC(C)(C)C3)cc1 (configuration not stated)	2
CN(CC(=O)NCCCN1CCOCC1)S(=O)(=O)c1ccc(Cl)cc1	-1
CC(C)Oc1ccc(/C=C/C(=O)NCC2COc3ccccc3O2)cc1 (configuration not stated)	-4
COC(=O)[C@]1(CC(C)C)N[C@H](c2ccc(SC3CCCCC3)c(OC)c2)[C@@H]2C(=O)N(C)C(=O)[C@@H]21	0
CCCCNS(=O)(=O)CC1NCCc2ccccc21 (configuration not stated)	-1
CCOC(=O)c1cnc2cc(-c3ccc(C(C)(C)C)cc3)nn2c1N	0
COc1ccc(-n2c(C)cc(C(=O)COC(=O)c3cc(NC(=O)c4cccs4)c(OC)c(OC)c3)c2C)cc1	9.8*	HuH7 TTR inh=-12;TTR act confirm=0
O=C(Cc1n[nH]c(=O)c2ccccc12)Nc1ccc(-c2nnc3n2CCCCC3)cc1	1
Cc1ccccc1C(=O)c1ccccc1C(=O)c1ccccc1	6
O=C1[C@H](Cc2ccccc2)NCC=CC[C@H](c2ccc(Cl)cc2)N1Cc1ccccc1	1
CC1C(C#N)=C(N)OC2=C1C(=O)CC(c1ccccc1)C2 (configuration not stated)	15*	HuH7 TTR inh=-14;TTR act confirm=-1
COc1ccc(S(=O)(=O)N2CCN(Cc3ccccc3OC)CC2)cc1	-1
O=C(CSc1ccc(Cl)cc1)Nc1cccc(-c2nc3ncccc3o2)c1	-2
Cc1ccc(-c2nc3c4ccccc4ccn3c2Cc2ccccc2C(F)(F)F)cc1	0
O=C(c1ccccc1Sc1ccccc1[N+](=O)[O-])N1CCCCC1	2
COc1ccc(N(C(C)C(=O)NN=C2CCCCCCC2)S(C)(=O)=O)cc1 (configuration not stated)	15*	HuH7 TTR inh=-9;TTR act confirm=-1
O=C(O)C1CCN(C(=O)CSc2nc3ccccc3c(=O)n2-c2ccc(Cl)cc2)CC1	1
O=C(CCCCC(=O)OCC1CCCO1)OCC1CCCO1 (configuration not stated)	2
COc1ccc(C(=O)N2CCC2(C)C(=O)NC(C)C)c(OC)c1 (configuration not stated)	1
SMILES	TTR transcr act	others
COc1cc(/C=N/n2nnnc2N)cc(Cl)c1OC	-1
COc1ccc(NC(=O)Cn2nnc(C(=O)NCc3cccs3)c2N)c(OC)c1	2
CCOC(=O)[C@H]1[C@H]2COc3ccc(Cl)cc3[C@@H]2N2C(=O)c3cc(Br)ccc3NC(=O)[C@@]12C	16*	HuH7 TTR inh=5;TTR act confirm=0
CCN(CC)C(=O)C1=C(C)N(Cc2ccc(C(C)(C)C)cc2)C(=O)C(CC(=O)NCCCN(C)C)C1 (configuration not stated)	-1
CCCC(=O)OCC(=O)Nc1ccccc1Sc1ccccc1	11*	HuH7 TTR inh=11;TTR act confirm=3
CCCCNC(=O)Nc1c(C(=O)OCC)[nH]c2ccccc12	1
Fc1ccc(-c2nc(-c3cnccn3)no2)c(Cl)c1	1
CCCCNC(=O)NS(=O)(=O)c1cnccc1Sc1ccc(Cl)cc1	16*	HuH7 TTR inh=-17;TTR act confirm=0
CSc1ccccc1C(=O)Nc1cccc(N(C)S(C)(=O)=O)c1	0
COc1ccc(NC(=O)c2ccccc2SC)cc1OC	12*	HuH7 TTR inh=-7;TTR act confirm=0
Cc1ccc(S(=O)(=O)N2[C@@H](c3ccc(F)cc3)C(C(=O)O)=CC[C@H]2c2cccc(Cl)c2)cc1	1
O=C/C(=C\Nc1ccc(Br)cc1)c1nc2ccccc2o1	3
Cc1ccc(Cl)cc1NC(=O)CN1CCOCC1	4
O=C(NC1CCN(Cc2ccccc2)CC1)c1cccc(S(=O)(=O)Nc2ccc(F)cc2)c1	-4
